# Measurements: PubChem BioAssay (NCI)
# The panel holds about 83,000 compounds, 20% with a hit somewhere; the sample as a whole holds those more often.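 Single-concentration screen, 48 h exposure, 96-well plates. Endpoint: percent growth. Below 10 = active.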 Calls of active or inactive are those of the source.
# System: HL-60(TB) leukemia
# Assay: NCI-60 one-dose screen, 48 h (100 = growth as untreated, 0 = no growth, -100 = all killed)
# Settings: 10 µM unless noted
row,SMILES,growth
1,CCCOc1nc(SCCC)nc2c1cnn2-c1ccccc1,136% (inactive)
2,CCC(=O)Oc1cc(Cl)c(Cl)cc1Cl,106% (inactive)
3,Nc1ncnc2c1N=C(c1ccc3c(c1)OCO3)CC(c1ccc([N+](=O)[O-])cc1)N2 (centres undefined),88.7% (inactive)
4,N#C/C(=C1C=C/C(=N/O)C(Cl)=C/1)c1ccc(Cl)cc1,61.1% (inactive)
5,COc1ccc(/C=C/C(=O)C(CC2CCC2)C(=O)/C=C/c2ccc(OC)c(OC)c2)cc1OC,-27.5% (active)
6,N#CC1=C(N)Oc2c(ccc3ccccc23)C1c1cccs1 (centres undefined),-29.6% (active)
7,O=C(NNC(=S)Nc1ccccc1)c1cc2ccc1CCc1ccc(cc1)CC2,77.1% (inactive)
8,CCOC(=O)C1C(=O)C=C(c2ccccc2)CC1c1sc(N(C)Cc2ccccc2)nc1Cl (centres undefined),78.4% (inactive)
9,CCN(CC)CCOc1ccc(Nc2ncc3cc(-c4ccc(O)cc4)c(=O)n(C)c3n2)cc1,40.2% (inactive)
10,NC(=O)c1ccccc1OCC(=O)Nc1ccc(Cl)c(Cl)c1,86.4% (inactive)
11,c1ccc2c(-c3cnn4cc(-c5ccc(N6CCNCC6)cc5)cnc34)ccnc2c1,-55.7% (active)
12,O=C(COc1cccc(/C=C2\Cc3ccc(Cl)cc3C2=O)c1)Nc1nccs1,62.2% (inactive)
13,CCN1C(=S)N(CC)C2Nn3c(s/c(=C4\C(=O)N(C)c5ccccc54)c3=O)=NC21 (centres undefined),6.45% (active)
14,COc1cc2oc3cc(=O)cc4oc(-c5ccccc5)cc(c2c2c1CCC(c1ccccc1)O2)c43 (centres undefined),138% (inactive)
15,CC#CC(=O)N1CCC[C@H]1c1nc(-c2ccc(C(=O)Nc3ccccn3)cc2)c2c(N)nccn12,130% (inactive)
16,COc1cnc2c(c1)C(=O)c1c-2n(CCCN2CCNCC2)c(=O)c2cc(Cl)ccc12,-44.9% (active)
17,COc1ccc(Cc2nc(C#N)c(N3CCN(c4ccc(F)cc4)CC3)o2)cc1,79.2% (inactive)
18,N#Cc1c(NN)n(C2OC(CO)C(O)C2O)c2ncnc(N)c12 (centres undefined),-52.1% (active)
19,CCCCCCCCCCCC(c1ccccc1)N(C)C (centres undefined),104% (inactive)
20,COc1cc2cc(NCc3ccncc3)nc(C)c2cc1OC,103% (inactive)

row,SMILES,growth
1,O=C(Nn1cnc2ccccc21)N1CCCC1,87.1% (inactive)
2,CCCCN(CCCC)c1ccc(C(=N)c2ccc(N(C)C)cc2)cc1,-55.1% (active)
3,COc1ccc2c(c1)sc1nc(-c3ccccc3)c(-c3cccc4ccccc34)n12,6.59% (active)
4,O=c1cc(-c2ccccc2)[nH]c2c1CCCC2,19.1% (inactive)
5,O=C(C[C@]1(O)C(=O)Nc2ccc(Br)cc21)c1ccco1,107% (inactive)
6,COc1ccc2c(c1)nnc1c3cccnc3[nH]c21,-31.4% (active)
7,O=C(Nc1nc(Cl)nc(Nc2ccc(N3CCOCC3=O)cc2)n1)c1ccc(Cl)s1,68.7% (inactive)
8,COc1ccc(S(=O)(=O)NCCNc2nccc(-c3c(-c4ccccc4)nc4sccn34)n2)cc1,25.4% (inactive)
9,CCOC(=O)C1CCN(c2ccc(N3C[C@@H](CNCc4ccc(C(=N)N)cc4)OC3=O)cc2)CC1,101% (inactive)
10,O=C(NC(CSSCC(NC(=O)c1ccccc1)C(=O)O)C(=O)O)c1ccccc1 (centres undefined),60.7% (inactive)
11,C/C(=C(/c1ccccc1)c1ccc(OCC(O)CNCCN2CCOCC2)cc1)c1ccccc1 (centres undefined),29% (inactive)
12,O=S(=O)(NCCNc1nccc(-c2c(-c3ccc(F)c(O)c3)nc3sccn23)n1)c1ccc(O)cc1,41.8% (inactive)
13,CN1C2C=CC(=O)C1C1C(=O)N(c3ccccc3)C(=O)C12 (centres undefined),55.7% (inactive)
14,Nc1nc(-c2cccc3ccccc23)cc2ccccc12,-48.5% (active)
15,CC(C)CSc1ncnc2nc[nH]c12,133% (inactive)
16,O=C1NCN(CCO)CN1,97.5% (inactive)
17,COc1ccc(Cn2cc3c(c2-c2ccc(OC)cc2)CCc2cnoc2-3)cc1,-6.74% (active)
18,FC(F)(F)Oc1ccc2c(c1)C[C@H]1C[C@@H](c3ccoc3)N2O1,104% (inactive)
19,O=[N+]([O-])c1cccc(/C=N\Nc2ccccc2)c1,20.1% (inactive)
